# Test results: PubChem BioAssay AID1259420 (Broad Institute, 2018)
# Among all 1,000 compounds or so, about 250 (25%) were called active. About 31% were inconclusive and are not listed. These entries were drawn from the full list. Measured potencies and affinities stand elsewhere. Values without a mark were called inactive. The rule behind the calls is not given here.
# Experiment: T. gondii intracellular growth, IFN-gamma absent, dose response, cell-based (AID 1259420);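 note: host cells were HeLa; final incubation lasted 72 hours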
# Details: Toxoplasma gondii growth in host cells, no IFN-gamma
structure (smiles),measurement,setting,value
C[C@H]1[C@H](NC(=O)/C(=N\OC(C)(C)C(=O)O)c2csc(N)n2)C(=O)N1S(=O)(=O)O,max activity,at 19.5 µM unless noted,-8.75% [at 1.35 µM]
OC[C@H]1[C@H](c2ccc(C#Cc3ccccc3F)cc2)[C@H]2CN(CC3CCOCC3)CCCCN21,max activity,at 19.5 µM unless noted,7.1% [at 0.16 µM]
CCc1cnc(N2[C@H](C#N)[C@@H](c3ccc(C#Cc4ccccc4F)cc3)[C@H]2CO)s1,max activity,at 10 µM,8.24%
same,max activity,at 19.5 µM,32.4%
CCc1cnc(N2[C@@H](C#N)[C@@H](c3ccc(C4=CCCCC4)cc3)[C@@H]2CO)s1,max activity,at 19.5 µM unless noted,-7.27%
OC[C@@H]1[C@@H](c2ccc(C#Cc3ccccc3F)cc2)[C@H]2CN(CC3CCOCC3)CCCCN12,max activity,at 19.5 µM unless noted,24.4%
CCS(=O)(=O)N1[C@H](CO)[C@@H](c2ccc(C#Cc3ccccc3F)cc2)[C@@H]1C#N,max activity,at 19.5 µM unless noted,10.1% [at 2.35 µM]
CCS(=O)(=O)N1CC(=O)N2[C@H](CO)[C@@H](c3ccc(-c4cccc(F)c4)cc3)[C@@H]2C1,max activity,at 0.6 µM,7.66%
same,max activity,at 1.2 µM,-9.75%
CCC(=O)N1CC(=O)N2[C@@H](CO)[C@@H](c3ccc(C#CCC(C)C)cc3)[C@@H]2C1,max activity,at 19.5 µM unless noted,8.67% [at 0.3 µM]
O=C(NC1CCCCC1)N1C[C@@H]2N[C@H](C1)C2c1ccc(-c2ccc(F)cc2)cc1 (stereo partly specified),max activity,at 19.5 µM unless noted,22.3% [at 10 µM]
COC[C@@H]1CN(CC2CC2)C[C@@]12CCN(CCc1ccccc1)C2,max activity,at 19.5 µM unless noted,18.3%
N#Cc1cccc(-c2ccc3c(c2)[C@@H]2[C@@H](CCN2C(=O)c2ccccc2F)[C@@H](CO)N3)c1,max activity,at 19.5 µM unless noted,-14.2% [at 1.2 µM]
Cc1ccccc1S(=O)(=O)N1CCCCN2[C@H](CO)[C@H](c3ccc(C#CCN(C)C)cc3)[C@H]2C1,max activity,at 19.5 µM unless noted,8.8%
CCN1CC(C(=O)O)CN2CCN(C(=O)c3ccncc3F)CC2C1 (stereo unspecified),max activity,at 19.5 µM unless noted,-9.96% [at 1.2 µM]
CC[C@H](C(=O)N1CCCC[C@H]1C(=O)O[C@H](CCc1ccc(OC)c(OC)c1)c1cccc(OCC(=O)NCCNC(=O)COc2cccc([C@@H](CCc3ccc(OC)c(OC)c3)OC(=O)[C@@H]3CCCCN3C(=O)[C@@H](CC)c3cc(OC)c(OC)c(OC)c3)c2)c1)c1cc(OC)c(OC)c(OC)c1,max activity,at 19.5 µM unless noted,-10.8% [at 5 µM]
C1=CC[C@H]2CN(c3ncnc4[nH]ccc34)C[C@H]2C1,max activity,at 19.5 µM unless noted,15.7% [at 10 µM]
CCN1CCn2c(-c3cccc(F)c3)cnc2C12CCN(c1ncccn1)CC2,max activity,at 19.5 µM unless noted,-16.6% [at 2.6 µM]
FC(F)(F)C1CN(c2cc(-c3ccccc3)nc3ccccc23)CCO1 (stereo unspecified),max activity,at 19.5 µM unless noted,-8.74% [at 1.2 µM]
C/C=C/c1ccc(C2[C@H]3CNC[C@@H]2N3Cc2ccc3c(c2)OCO3)cc1 (stereo partly specified),max activity,at 19.5 µM unless noted,11.3%
Fc1ccc(F)c(CN2[C@@H]3CNC[C@H]2C3c2ccc(-c3ccncc3)cc2)c1 (stereo partly specified),max activity,at 0.16 µM,-17.4%
same,max activity,at 10 µM,-4.19%
C[C@@H]1CN([C@@H](C)CO)C(=O)Cc2cc(NS(=O)(=O)c3ccc(Cl)cc3)ccc2O[C@@H]1CN(C)C(=O)Nc1ccc(C(F)(F)F)cc1,max activity,at 19.5 µM unless noted,23.3%
CC(C)N1CCC(c2ccnc3c(C(=O)N4CCCN(C)CC4)ncn23)CC1,max activity,at 19.5 µM unless noted,-10.4% [at 5 µM]
N#C[C@@H]1[C@H](c2ccc(-c3cccc(F)c3)cc2)[C@@H](CO)N1C(=O)NC1CCCC1,max activity,at 19.5 µM unless noted,22.7%
C/C=C/c1ccc([C@H]2[C@H](CO)N3C(=O)CN(C(=O)NC4CCCCC4)C[C@@H]23)cc1,max activity,at 19.5 µM unless noted,-12.8%
N#C[C@H]1[C@H](c2ccc(-c3cccc(F)c3)cc2)[C@H](CO)N1C(=O)NC1CCCC1,max activity,at 19.5 µM unless noted,27.1%
N#C[C@@H]1[C@@H](c2ccc(C#Cc3cccnc3)cc2)[C@@H](CO)N1C(=O)NC1CCCCC1,max activity,at 19.5 µM unless noted,-10.9%
N#C[C@H]1[C@@H](c2ccc(-c3cccc(F)c3)cc2)[C@H](CO)N1C(=O)NC1CCCC1,max activity,at 1.2 µM,-11.5%
same,max activity,at 19.5 µM,14.4%
COCC(=O)N1[C@H](C#N)[C@H](c2ccc(C#CCC3CCCC3)cc2)[C@@H]1CO,max activity,at 19.5 µM unless noted,6.51% [at 10 µM]
CCC(C)NC(=O)Cn1c(=O)c(S(=O)(=O)c2ccccc2)cc2ccccc21 (stereo unspecified),max activity,at 19.5 µM unless noted,-6.38% [at 1.2 µM]
COc1ccc(CN2C[C@@H]3CN(Cc4cnn(C)c4)C[C@H]3C2=O)cc1,max activity,at 19.5 µM unless noted,-13% [at 10 µM]
Cc1cccc(S(=O)(=O)N2C[C@H]3[C@@H](c4ccccc42)[C@@H](CO)N3C(=O)c2ccccc2)c1,max activity,at 19.5 µM unless noted,6.73% [at 0.16 µM]
COCCC(=O)N1C[C@H](OCc2ccccn2)[C@@H]2COC[C@@H]21,max activity,at 19.5 µM unless noted,-16.7% [at 0.3 µM]
Oc1cccc(-c2nccn2-c2cccc(-c3ccn[nH]3)c2)c1,max activity,at 19.5 µM unless noted,-6.88% [at 10 µM]
